In the supplement of paper PMC10849652:
The full data set covers some 7,900 targets. This sample favours those with a hit. About 0.6% of all pairs of compound and target were hits. Unmarked numbers belong to inactive results.

Assays:
Assay in all cases: log2 fold change, soluble protein after heating vs DMSO (PISA); higher = thermal stabilisation; K562 cells, 10 uM, 30 min; active = over 0.2 and 3.5 SD of the protein, either way, in both replicates (recomputed)
erlotinib = compound: C#Cc1cccc(Nc2ncnc3cc(OCCOC)c(OCCOC)cc23)c1 [erlotinib]
Summary of the method: (§1)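 Aliquots of K562 cells (2×10^6 cells/mL) treated with 10 μM compound for 30 min were heated for 3 min over 48°C-58°C. After pooling and extraction in PBS with 0.5% NP-40 at 4°C, soluble protein from a 21,000xg, 90 min spin was quantified by TMTpro 16plex LC-MS/MS with channel sums equalised. Thermal stability is expressed against control samples, from duplicates, as a log2 fold change.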

[1] = compound: C/C(=N\NC(=O)C1=CC(=CC=C1)S(=O)(=O)N2CCOCC2)/C3=C(C=CC(=C3)Cl)O
Summary of the method: as §1

[2] = compound: C1=CC(=C(C=C1Cl)C2=NC3=NC=CN=C3C(=N2)NC4=CC=NC=C4)F
Summary of the method: as §1

[3] = compound: C1=CC(=CC=C1C2=NC3=C(N2)C=C(C=C3)C(=O)N)OC4=CC=C(C=C4)Cl
Summary of the method: as §1

[4] = compound: C1=CC2=C(C=CC(=C2)/C=C\3/C(=O)NC(=NCC4=CC=CS4)S3)N=C1
Summary of the method: as §1

[5] = compound: C1=CC2=NC=CN=C2C=C1/C=C/3\C(=O)NC(=O)S3
Summary of the method: as §1

[6] = compound: C1=CC=C(C=C1)C2=NC(=C(N2)C3=CC=NC=C3)C4=CC(=C(C=C4)Cl)O
Summary of the method: as §1

[7] = compound: C1=CC=C2C(=C1)C3=NNC4=CC=CC(=C43)C2=O
Summary of the method: as §1

[8] = compound: C1CCN(C1)C(=O)NC2=CC=CC(=C2)NC3=NC=C(C(=N3)NCCC4=CN=CN4)Br
Summary of the method: as §1

[9] = compound: C1CN(CCC1(CC2=CC=C(C=C2)Cl)N)C3=NC=NC4=C3C=CN4
Summary of the method: as §1

IRAK-1-4 Inhibitor I = compound: C1COCCN1CCN2C3=CC=CC=C3N=C2NC(=O)C4=CC(=CC=C4)[N+](=O)[O-] [IRAK-1-4 Inhibitor I]
Summary of the method: as §1

ibrutinib = compound: C=CC(=O)N1CCC[C@@H](n2nc(-c3ccc(Oc4ccccc4)cc3)c3c(N)ncnc32)C1 [ibrutinib]
Summary of the method: as §1

[10] = compound: CC(=O)c1cnc2ccc(-c3cc(Cl)c(O)c(Cl)c3)nc2c1N[C@H]1CC[C@H](CN(C)C)CC1
Summary of the method: as §1

ralimetinib = compound: CC(C)(C)Cn1c(N)nc2ccc(-c3[nH]c(C(C)(C)C)nc3-c3ccc(F)cc3)nc21 [ralimetinib]
Summary of the method: as §1

[11] = compound: CC(C)(O)CC(=O)NCCn1ccc2ncnc(Nc3ccc(Oc4cccc(C(F)(F)F)c4)c(Cl)c3)c21
Summary of the method: as §1

[12] = compound: CC(C)C1=C2N=C(C=C(N2N=C1)NCC3=CC=CC=C3)NCCCCCCN
Summary of the method: as §1

[13] = compound: CC(C)C[C@@H](C=O)NC(=O)[C@H](CC(C)C)NC(=O)[C@H](CC(C)C)NC(=O)OCc1ccccc1
Summary of the method: as §1

pinometostat = compound: CC(C)N(C[C@H]1O[C@@H](n2cnc3c(N)ncnc32)[C@H](O)[C@@H]1O)[C@H]1C[C@@H](CCc2nc3cc(C(C)(C)C)ccc3[nH]2)C1 [pinometostat]
Summary of the method: as §1

[14] = compound: CC1=C(C(CC(=O)N1)C2=CC=C(C=C2)C(F)(F)F)C(=O)NC3=C(C=C4C(=C3)C=NN4)F
Summary of the method: as §1

[15] = compound: CC1=C(C2=C(C=C1)C(=O)C3=CC=CC=C3N2CCCN)C
Summary of the method: as §1

Chain of UniProt Q96ER3 (Q96ER3 whole entry, looked up): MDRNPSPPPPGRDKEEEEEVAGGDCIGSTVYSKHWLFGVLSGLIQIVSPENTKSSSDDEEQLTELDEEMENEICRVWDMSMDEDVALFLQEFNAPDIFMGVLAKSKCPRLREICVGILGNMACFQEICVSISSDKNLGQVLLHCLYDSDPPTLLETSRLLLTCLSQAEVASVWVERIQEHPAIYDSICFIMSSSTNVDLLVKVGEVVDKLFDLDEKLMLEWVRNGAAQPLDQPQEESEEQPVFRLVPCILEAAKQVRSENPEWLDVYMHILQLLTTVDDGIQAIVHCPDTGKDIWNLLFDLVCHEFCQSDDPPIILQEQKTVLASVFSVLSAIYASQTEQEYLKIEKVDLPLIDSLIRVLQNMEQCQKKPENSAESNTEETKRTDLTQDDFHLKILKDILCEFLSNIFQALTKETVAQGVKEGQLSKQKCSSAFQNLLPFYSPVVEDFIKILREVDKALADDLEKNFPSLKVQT
Chain of UniProt Q9NTJ5 (Q9NTJ5 whole entry, looked up): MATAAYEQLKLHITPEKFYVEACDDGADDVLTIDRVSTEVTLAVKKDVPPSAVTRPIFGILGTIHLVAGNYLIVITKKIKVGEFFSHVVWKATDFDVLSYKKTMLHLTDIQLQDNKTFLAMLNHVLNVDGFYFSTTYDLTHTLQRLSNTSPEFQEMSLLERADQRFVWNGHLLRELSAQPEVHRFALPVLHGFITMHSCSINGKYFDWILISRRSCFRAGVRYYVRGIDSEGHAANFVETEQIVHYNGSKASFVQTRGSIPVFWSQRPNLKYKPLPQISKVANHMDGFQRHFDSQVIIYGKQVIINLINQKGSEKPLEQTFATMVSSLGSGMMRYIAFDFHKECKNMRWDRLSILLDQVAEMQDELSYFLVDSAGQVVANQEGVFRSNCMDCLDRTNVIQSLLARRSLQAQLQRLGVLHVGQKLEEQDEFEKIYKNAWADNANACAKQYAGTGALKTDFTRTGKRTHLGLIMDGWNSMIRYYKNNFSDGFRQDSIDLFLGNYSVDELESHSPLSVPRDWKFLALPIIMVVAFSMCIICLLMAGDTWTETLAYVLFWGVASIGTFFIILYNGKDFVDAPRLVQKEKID
Chain of UniProt Q9Y6Y8 (Q9Y6Y8 whole entry, looked up): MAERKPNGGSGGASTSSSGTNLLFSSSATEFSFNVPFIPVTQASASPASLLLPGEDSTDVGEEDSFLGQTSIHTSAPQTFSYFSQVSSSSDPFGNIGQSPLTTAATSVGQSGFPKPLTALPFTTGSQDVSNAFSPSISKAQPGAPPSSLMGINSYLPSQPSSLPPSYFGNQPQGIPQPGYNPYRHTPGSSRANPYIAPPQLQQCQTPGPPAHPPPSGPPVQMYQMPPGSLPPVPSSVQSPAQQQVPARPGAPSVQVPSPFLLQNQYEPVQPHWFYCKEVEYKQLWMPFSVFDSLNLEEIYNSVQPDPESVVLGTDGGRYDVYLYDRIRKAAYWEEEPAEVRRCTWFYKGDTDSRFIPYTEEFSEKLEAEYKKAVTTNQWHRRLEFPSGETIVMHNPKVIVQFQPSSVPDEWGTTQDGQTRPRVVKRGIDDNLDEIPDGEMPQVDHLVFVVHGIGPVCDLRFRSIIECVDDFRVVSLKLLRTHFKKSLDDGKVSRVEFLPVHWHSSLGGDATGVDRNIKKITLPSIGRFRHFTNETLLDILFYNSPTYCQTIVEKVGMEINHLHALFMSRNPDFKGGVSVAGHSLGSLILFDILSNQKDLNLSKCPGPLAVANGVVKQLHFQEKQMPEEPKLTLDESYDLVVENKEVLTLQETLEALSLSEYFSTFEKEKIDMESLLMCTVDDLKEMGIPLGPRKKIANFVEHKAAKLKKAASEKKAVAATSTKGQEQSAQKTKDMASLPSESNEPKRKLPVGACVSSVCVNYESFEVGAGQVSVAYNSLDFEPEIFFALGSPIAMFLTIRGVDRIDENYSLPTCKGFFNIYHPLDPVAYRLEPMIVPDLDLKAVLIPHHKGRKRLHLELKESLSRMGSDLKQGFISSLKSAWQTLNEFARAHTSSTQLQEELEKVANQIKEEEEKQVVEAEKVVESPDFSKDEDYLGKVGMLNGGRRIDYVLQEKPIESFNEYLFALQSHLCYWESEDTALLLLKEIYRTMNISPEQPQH
Chain of UniProt P49756 (P49756 whole entry, looked up): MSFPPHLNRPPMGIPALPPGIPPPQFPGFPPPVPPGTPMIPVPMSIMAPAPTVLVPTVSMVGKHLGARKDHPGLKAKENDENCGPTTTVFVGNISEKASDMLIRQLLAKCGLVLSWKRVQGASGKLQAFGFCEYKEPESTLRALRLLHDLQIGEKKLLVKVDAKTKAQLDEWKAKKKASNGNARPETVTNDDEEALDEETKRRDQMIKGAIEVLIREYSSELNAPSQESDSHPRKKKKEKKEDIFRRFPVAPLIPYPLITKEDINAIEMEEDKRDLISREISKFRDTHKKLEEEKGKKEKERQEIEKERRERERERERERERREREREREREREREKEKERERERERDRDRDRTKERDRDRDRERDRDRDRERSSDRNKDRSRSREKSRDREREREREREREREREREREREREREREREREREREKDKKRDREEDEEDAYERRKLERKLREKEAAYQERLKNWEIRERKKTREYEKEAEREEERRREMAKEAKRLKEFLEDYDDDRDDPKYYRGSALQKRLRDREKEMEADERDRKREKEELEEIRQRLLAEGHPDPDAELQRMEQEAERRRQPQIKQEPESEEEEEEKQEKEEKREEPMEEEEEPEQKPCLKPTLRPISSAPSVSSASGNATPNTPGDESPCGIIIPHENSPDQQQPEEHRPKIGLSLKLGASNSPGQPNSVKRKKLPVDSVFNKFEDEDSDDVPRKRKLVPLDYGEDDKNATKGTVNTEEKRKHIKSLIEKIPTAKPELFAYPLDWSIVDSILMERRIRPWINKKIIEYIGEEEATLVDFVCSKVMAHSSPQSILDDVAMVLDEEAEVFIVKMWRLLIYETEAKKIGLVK
Chain of UniProt Q8IZE3 (Q8IZE3 whole entry, looked up): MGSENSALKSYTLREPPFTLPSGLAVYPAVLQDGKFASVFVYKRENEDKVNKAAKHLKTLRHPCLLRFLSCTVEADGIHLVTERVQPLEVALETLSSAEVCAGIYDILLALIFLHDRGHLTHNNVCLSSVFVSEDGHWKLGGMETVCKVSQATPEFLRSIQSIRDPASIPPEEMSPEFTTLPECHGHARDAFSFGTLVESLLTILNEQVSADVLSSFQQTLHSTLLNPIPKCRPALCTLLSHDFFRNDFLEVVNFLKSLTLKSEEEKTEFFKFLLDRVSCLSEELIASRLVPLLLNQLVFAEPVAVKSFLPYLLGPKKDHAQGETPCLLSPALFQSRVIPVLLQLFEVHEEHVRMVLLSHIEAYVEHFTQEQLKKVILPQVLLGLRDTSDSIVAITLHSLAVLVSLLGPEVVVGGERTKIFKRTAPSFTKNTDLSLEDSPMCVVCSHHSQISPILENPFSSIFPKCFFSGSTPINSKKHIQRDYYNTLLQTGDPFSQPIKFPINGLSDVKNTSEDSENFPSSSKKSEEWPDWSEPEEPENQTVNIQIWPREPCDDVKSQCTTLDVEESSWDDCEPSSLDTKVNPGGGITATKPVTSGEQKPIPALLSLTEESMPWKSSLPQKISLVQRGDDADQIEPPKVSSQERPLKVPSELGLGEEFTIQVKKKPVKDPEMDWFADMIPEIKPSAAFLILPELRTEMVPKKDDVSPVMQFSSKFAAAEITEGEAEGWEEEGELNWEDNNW
Chain of UniProt Q14151 (Q14151 whole entry, looked up): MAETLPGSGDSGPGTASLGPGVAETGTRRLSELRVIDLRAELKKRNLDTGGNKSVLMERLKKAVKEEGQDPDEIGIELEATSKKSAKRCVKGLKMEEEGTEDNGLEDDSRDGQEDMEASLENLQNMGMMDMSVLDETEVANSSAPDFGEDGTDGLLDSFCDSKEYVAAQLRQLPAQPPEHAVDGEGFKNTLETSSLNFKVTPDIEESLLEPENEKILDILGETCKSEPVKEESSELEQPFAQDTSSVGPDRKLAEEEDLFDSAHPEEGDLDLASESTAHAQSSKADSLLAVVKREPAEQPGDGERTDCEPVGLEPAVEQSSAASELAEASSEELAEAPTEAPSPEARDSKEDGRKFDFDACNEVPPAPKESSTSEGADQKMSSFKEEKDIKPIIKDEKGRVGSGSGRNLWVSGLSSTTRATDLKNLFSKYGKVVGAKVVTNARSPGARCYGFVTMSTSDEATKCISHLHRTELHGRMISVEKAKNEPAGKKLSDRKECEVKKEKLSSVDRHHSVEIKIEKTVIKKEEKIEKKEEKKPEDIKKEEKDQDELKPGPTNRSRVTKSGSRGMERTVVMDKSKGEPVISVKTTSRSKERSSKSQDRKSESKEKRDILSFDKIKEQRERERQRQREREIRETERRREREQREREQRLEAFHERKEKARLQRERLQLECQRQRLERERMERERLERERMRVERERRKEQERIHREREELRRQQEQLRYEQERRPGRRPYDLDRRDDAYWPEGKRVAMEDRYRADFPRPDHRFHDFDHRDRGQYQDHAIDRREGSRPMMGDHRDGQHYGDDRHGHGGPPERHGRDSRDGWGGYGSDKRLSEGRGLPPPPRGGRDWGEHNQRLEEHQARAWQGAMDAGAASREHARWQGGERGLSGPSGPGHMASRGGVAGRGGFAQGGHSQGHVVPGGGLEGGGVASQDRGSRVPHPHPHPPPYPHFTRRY
Chain of UniProt O43818 (O43818 whole entry, looked up): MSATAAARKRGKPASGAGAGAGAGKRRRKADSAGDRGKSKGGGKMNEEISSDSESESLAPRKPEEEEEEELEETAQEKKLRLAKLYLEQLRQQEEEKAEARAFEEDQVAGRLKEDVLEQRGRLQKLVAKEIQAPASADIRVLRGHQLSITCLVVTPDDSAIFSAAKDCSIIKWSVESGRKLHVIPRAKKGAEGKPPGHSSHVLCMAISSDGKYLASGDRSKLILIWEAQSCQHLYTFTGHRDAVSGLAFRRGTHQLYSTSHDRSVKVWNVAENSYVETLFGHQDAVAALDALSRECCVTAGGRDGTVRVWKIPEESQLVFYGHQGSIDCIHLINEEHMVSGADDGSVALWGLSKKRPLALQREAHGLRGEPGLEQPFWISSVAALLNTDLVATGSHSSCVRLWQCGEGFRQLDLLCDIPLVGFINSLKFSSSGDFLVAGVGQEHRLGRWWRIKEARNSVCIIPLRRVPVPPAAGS

Row | Target | log2 fold change (erlotinib) | log2 fold change [1] | log2 fold change [2] | log2 fold change [3] | log2 fold change [4] | log2 fold change [5] | log2 fold change [6] | log2 fold change [7] | log2 fold change [8] | log2 fold change [9] | log2 fold change (IRAK-1-4 Inhibitor I) | log2 fold change (ibrutinib) | log2 fold change [10] | log2 fold change (ralimetinib) | log2 fold change [11] | log2 fold change [12] | log2 fold change [13] | log2 fold change (pinometostat) | log2 fold change [14] | log2 fold change [15]
1 | RPRD1B (UniProt Q9NQG5) | -0.065 | 0.086 | 0.036 | 0.028 | 0.063 | 0.052 | 0.042 | -0.005 | 0.009 | -0.046 | 0 | -0.021 | -0.017 | 0 | -0.06 | -0.018 | -0.028 | -0.038 | 0.022 | 0.104
2 | SCYL3 isoform 2 (UniProt Q8IZE3) | 0.046 | 0.055 | 0.07 | -0.05 | 0.068 | -0.024 | 0.058 | 0.014 | 0.093 | 0.123 | 0.087 | 0.02 | -0.002 | -0.043 | -0.063 | -0.052 | -0.002 | 0.054 | 0.013 | -0.146
3 | SLC12A9 (UniProt Q9BXP2) | 0.023 | 0.03 | 0.039 | -0.013 | -0.04 | 0.021 | 0.016 | -0.015 | -0.019 | -0.012 | 0.112 | -0.001 | 0.016 | -0.106 | -0.012 | -0.165 | 0.033 | -0.018 | 0.028 | 0.056
4 | RBM25 (UniProt P49756) | 0.142 | -0.037 | -0.039 | -0.025 | -0.014 | 0.055 | -0.012 | -0.008 | -0.076 | -0.137 | 0.031 | 0.01 | -0.032 | 0.102 | -0.044 | 0.026 | 0.057 | -0.039 | -0.001 | 0.042
5 | SERPINA7 (UniProt P05543) | -0.118 | -0.1 | -0.024 | 0.091 | 0.15 | -0.111 | -0.004 | -0.072 | 0.164 | 0.272 | 0.095 | 0.229 | 0.227 | -0.062 | 0.314 | 0.066 | 0.043 | 0 | 0.077 | -0.245
6 | SAFB2 (UniProt Q14151) | 0.015 | -0.135 | -0.294 | 0.071 | -0.148 | 0.049 | 0.014 | -0.015 | -0.037 | -0.041 | -0.065 | -0.012 | 0.026 | 0.037 | 0.165 | 0.042 | 0.049 | 0.05 | 0.018 | -0.074
7 | SEC23IP (UniProt Q9Y6Y8) | 0.03 | 0.022 | -0.013 | -0.037 | 0.028 | 0.229 | -0.023 | -0.027 | -0.008 | -0.061 | -0.007 | -0.023 | -0.048 | -0.004 | -0.119 | -0.252 (active) | 0.006 | 0.032 | 0.059 | -0.011
8 | RRP9 (UniProt O43818) | 0.018 | -0.04 | -0.099 | -0.004 | -0.042 | 0.03 | -0.114 | -0.085 | -0.081 | -0.016 | -0.043 | 0.017 | -0.062 | 0.014 | 0.133 | -0.04 | -0.002 | 0.01 | 0.136 | -0.432 (active)
9 | SAAL1 (UniProt Q96ER3) | -0.044 | 0.028 | 0.046 | 0.022 | -0.033 | 0.125 | -0.041 | -0.007 | 0.042 | -0.03 | 0.019 | -0.035 | 0.578 (active) | -0.033 | -0.112 | 0.012 | 0.032 | 0.073 | 0.026 | 0.239 (active)
10 | SEC16A isoform 5 (UniProt O15027) | 0.126 | -0.143 | -0.064 | 0.015 | 0.153 | -0.018 | 0.044 | 0.069 | 0.06 | 0.017 | -0.136 | -0.062 | -0.069 | 0.172 | -0.177 | -0.282 (active) | 0.046 | 0.097 | -0.027 | 0.025
11 | SACM1L (UniProt Q9NTJ5) | 0.005 | 0.1 | 0.109 | -0.061 | 0.039 | -0.007 | 0.077 | 0.009 | 0.001 | 0.068 | 0.008 | -0.031 | -0.022 | 0.064 | -0.007 | -0.262 (active) | -0.01 | -0.042 | -0.035 | 0.029
12 | RAB3GAP2 (UniProt Q9H2M9) | 0.068 | 0.083 | -0.043 | -0.058 | 0.035 | -0.011 | -0.025 | 0.004 | -0.068 | -0.018 | -0.079 | -0.016 | -0.031 | 0.03 | 0 | -0.26 (active) | 0.026 | 0.115 | 0.004 | -0.016
